Assay [1] can be described thus: qHTS Assay for Identifying Gametocytocidal Compounds (AID 743244). Further: potency means the concentration at half of the fitted maximal effect.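 On max response: actives lower the fluorescent signal which means gametocytes are killed.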 Conditions: P. falciparum 3D7 stage III-V gametocytes, alamarBlue, 72 h; max response: stronger effect = lower value. The method in brief: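 Stage III-V P. falciparum 3D7 gametocytes, 20,000 per well, were exposed to compounds for 72 h at 37C, 5% CO2. AlamarBlue was then added for 24 h and viability was read as fluorescence at Ex 525/Em 598 nm.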

A short description of assay [2]: qHTS assay for measurement of the activity of small molecule inhibitors on Zika virus induced Caspase-3 activity in human iPSC derived neural progenitor cells (hNPCs) (AID 1224857). Further: nearly all actives have a fitted effect of over 65% in size. The essentials: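 Human iPSC-derived neural progenitor cells pretreated 1 hr with compounds, then infected with Zika virus (2 FFU/cell) for 6 hours at 37 C. Caspase-3/7 measured by Caspase-Glo luminescence; % inhibition calculated from induction scaled to uninfected (0%) and infected (100%) wells.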

Assay [3] is described as follows: qHTS assay for measurement of the activity of small molecule inhibitors on Zika virus induced Caspase-3 activity in human astrocytoma cells (AID 1224859). The method in brief:
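SNB-19 astrocytoma cells, 250/well, pretreated 1 h with compounds, then Zika virus at 2 FFU/cell for 6 h at 37 C; Caspase-Glo 3/7 luminescence after 30 min; percent inhibition normalised to uninfected and infected controls.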

In assay [4] the target is T1, Hexokinase-4 (Homo sapiens) + Glucokinase regulatory protein (Homo sapiens) (UniProt P35557+Q14397). Kind of assay: qHTS assay for inhibitors of recombinant human GCK-GKRP interaction: Diaphorase-coupled assay (AID 743205). The method in brief:
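Inhibitors of the GCK–GKRP complex relieve GKRP suppression of GCK, detected through a G6PDH–diaphorase cascade reducing resazurin. Human GST-GCK and FLAG-GKRP are used at 10 nM with 5 mM glucose and 0.4 mM ATP.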

Assay [5] has as its target T1, Hexokinase-4 (Homo sapiens) + Glucokinase regulatory protein (Homo sapiens). Nature of the assay: qHTS assay for inhibitors of recombinant human GCK-GKRP interaction: ADP-Glo assay (AID 743206). The method in brief: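 Pin-transferred compounds meet a 15 nM GST-GCK/15 nM FLAG-GKRP/2 uM S6P mix (dispense concentrations). ATP is then added to 0.4 mM final with 5 mM glucose, and the reaction runs 60 min at room temperature. ADP is quantified luminescently.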

For assay [6] the target is unchanged. Nature of the assay: qHTS assay for inhibitors of recombinant human GCK-GKRP interaction: HTRF assay (AID 743207). The method in brief:
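Steps: dispense GCK–GKRP complex (5 nM each, GST- and FLAG-tagged) with 2 uM S6P; pin in compounds; add XL665/Eu-cryptate-labelled antibodies; incubate 60 min at room temperature; read time-resolved FRET at 665 and 615 nm.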

Assay [7] is described as follows: qHTS assay for small molecule agonists of the antioxidant response element (ARE) signaling pathway measured by Nrf2-dependant transcriptional activity (AID 720636; active means well fitted curve in the direction sought with a large enough effect in the repeat runs; an effect the other way counts as inactive or inconclusive;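 further: HepG2 cells with an ARE-driven luciferase reporter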). The essentials: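 Cells: ARE-luc HepG2 with Nrf2-responsive luciferase. Medium contained 1% dialyzed FBS. Compound exposure lasted 16 hr at 37 C and 5% CO2, followed by ONE-Glo luciferase detection.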

Assay [8] can be described thus: qHTS assay for cell viability of the p53RE-bla HCT-116 cell line (AID 743292). Further: nearly all actives have a fitted effect of over 55% in size. The method in brief: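 HCT-116 p53RE-bla cells seeded 4,000/well; 5 h at 37 C; compound (DMSO) added; 16 h at 37 C; CellTiter-Glo added, 30 min RT; luminescence read.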
Assay [9] can be described thus: qHTS profiling for inhibitors of Plasmodium falciparum (3D7) proliferation (AID 743322).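 Further: infected erythrocytes exposed to compound for 72 h before lysis.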 As to conditions: P. falciparum 3D7 proliferation; at 28.7 µM (top of the series). The method in brief: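 Parasite DNA was quantified by SYBR Green I fluorescence (ex 485, em 535 nm) after overnight lysis in saponin/Triton buffer at room temperature. Cultures at 0.3% parasitemia and 2.5% hematocrit were first exposed to compound for 72 h at 37 C; signals were normalised to artemisinin (0.29 uM) and vehicle wells.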

Assay [10] can be described thus: qHTS profiling for inhibitors of Plasmodium falciparum (DD2) proliferation (AID 743323; call rule not given here). As to conditions: lower = more inhibition; at 28.7 µM (top of the series). The essentials: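 1536-well qHTS; infected RBCs 0.3% parasitemia/2.5% Hct final; cpd 72 h 37 C 5% CO2; lysis buffer + SYBR Green I, o/n RT dark; FI 485/535; norm. to 0.29 uM artemisinin and DMSO, plate-stack corrected.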

Results filed as inconclusive are left out. Where a call stands in place of a potency, no number is given. The source made the active and inactive calls. Unless noted, the call rests on the fitted dose curve; in most records, active means well fitted curve in the direction sought with a large enough effect; inconclusive means small, poorly fitted or top-dose-only effect, or another doubt; inactive means no such curve, though single readings can be large; an effect the other way counts as inactive or inconclusive.

T1 sequence (P35557 whole entry, looked up): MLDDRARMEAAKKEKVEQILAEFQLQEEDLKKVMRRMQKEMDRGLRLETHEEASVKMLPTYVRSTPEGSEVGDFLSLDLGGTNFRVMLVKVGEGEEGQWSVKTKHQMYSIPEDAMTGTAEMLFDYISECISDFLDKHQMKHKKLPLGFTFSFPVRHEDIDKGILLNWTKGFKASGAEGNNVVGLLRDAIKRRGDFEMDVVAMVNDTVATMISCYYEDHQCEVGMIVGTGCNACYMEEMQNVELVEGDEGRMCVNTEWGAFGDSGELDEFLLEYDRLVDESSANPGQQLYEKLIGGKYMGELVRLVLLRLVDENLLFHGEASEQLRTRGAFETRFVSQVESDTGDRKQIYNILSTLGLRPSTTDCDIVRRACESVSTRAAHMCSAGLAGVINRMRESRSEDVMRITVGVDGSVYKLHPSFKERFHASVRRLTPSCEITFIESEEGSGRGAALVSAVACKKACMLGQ
T1 sequence (Q14397 whole entry, looked up): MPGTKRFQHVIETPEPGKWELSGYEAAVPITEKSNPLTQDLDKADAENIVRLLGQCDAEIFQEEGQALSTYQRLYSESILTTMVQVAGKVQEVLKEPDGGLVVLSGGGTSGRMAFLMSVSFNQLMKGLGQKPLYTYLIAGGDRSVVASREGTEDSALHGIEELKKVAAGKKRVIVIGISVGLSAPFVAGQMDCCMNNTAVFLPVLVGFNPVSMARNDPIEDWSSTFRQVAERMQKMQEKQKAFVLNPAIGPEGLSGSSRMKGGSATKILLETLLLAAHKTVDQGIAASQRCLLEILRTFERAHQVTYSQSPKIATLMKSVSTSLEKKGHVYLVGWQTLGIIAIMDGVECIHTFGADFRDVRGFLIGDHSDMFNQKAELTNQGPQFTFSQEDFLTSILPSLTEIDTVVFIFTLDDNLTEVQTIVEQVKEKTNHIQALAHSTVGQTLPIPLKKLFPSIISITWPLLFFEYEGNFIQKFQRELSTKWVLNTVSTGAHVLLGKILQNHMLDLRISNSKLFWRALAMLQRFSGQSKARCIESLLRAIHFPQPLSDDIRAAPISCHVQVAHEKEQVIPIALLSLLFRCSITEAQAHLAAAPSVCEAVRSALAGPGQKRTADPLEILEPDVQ

With `C[C@H]1C[C@@H]2[C@H]([C@@H](O)C[C@@]3(C)[C@H]2CC[C@]3(O)C(=O)CO)[C@@]2(C)C=CC(=O)C=C12`, in [1], the max response is -12.4% (inactive). Further, in [2], the Potency entry was “inactive”. Further, in assay [3], the molecule was classed as inactive.

For the molecule `CN1CCC(=C2c3ccccc3CCc3cccnc32)CC1`, the max response in assay [1] was 7.49% (inactive). Also, the Potency result in assay [2] is “inactive”. Further, the outcome in assay [3] was inactive.

Regarding `CCN1CCN(C(=O)N[C@@H](C(=O)N[C@@H]2C(=O)N3[C@@H]2SC(C)(C)[C@H]3C(=O)O)c2ccccc2)C(=O)C1=O`, the max response in assay [1] is -7.03% (inactive). The Potency result in assay [2] was “inactive”. In addition, the outcome in assay [3] was inactive.

As to `CCC[C@H](N[C@@H](C)C(=O)N1[C@H](C(=O)O)C[C@@H]2CCCC[C@@H]21)C(=O)OCC`, in [1], the max response is -14.5% (inactive). Also, the Potency result in assay [2] was “inactive”. Moreover, the outcome in [3] was inactive.

In the case of `O=C1NC(=O)/C(=C/c2ccc3c(c2)OC(F)(F)O3)S1`, the outcome in [4], in assay [5], in assay [6] and in assay [3] was inactive. Moreover, in assay [1], the max response is -20.1% (inactive). In addition, the Potency entry in assay [2] is “inactive”.

In the case of `O=C(Nc1ccc(Cl)cc1)Nc1ccc(Cl)c(Cl)c1`, the result in assay [7] and in assay [3] was inactive. Further, the Potency result in assay [8] and in assay [2] was “inactive” each time. The remaining parasite growth % (stronger effect = lower value) in assay [9] was -1.23%. For the same molecule, the activity, percent of control in assay [10] was -0.0718%.

With `C[C@@H](O[C@H]1OCCN(Cc2n[nH]c(=O)[nH]2)[C@H]1c1ccc(F)cc1)c1cc(C(F)(F)F)cc(C(F)(F)F)c1`, the max response in assay [1] is 16.6% (inactive). In addition, the Potency entry in assay [2] was “inactive”. Moreover, the call in assay [3] was inactive.

Take `Nc1c[n+](N2CCOCC2)no1`: the max response in assay [1] was 2.15% (inactive). Also, the Potency entry in assay [2] was “inactive”. Further, the molecule was classed as inactive in assay [3].

For `OCCCc1ccccc1`, the max response in assay [1] was -2.92% (inactive). Further, the Potency entry in [2] was “inactive”. In addition, the molecule was classed as inactive in assay [3].

Take `CCOC(=O)C1=C(C)NC(C)=C(C(=O)OCC)C1c1ccccc1/C=C/C(=O)OC(C)(C)C`: the max response in assay [1] is 4.06% (inactive). For the same molecule, the Potency entry in [2] was “inactive”. The call in [3] was inactive.

On to `N=C(N)c1ccc(OCCCOc2ccc(C(=N)N)cc2)cc1`, for which, in assay [1], the Potency is 4.47 µM (active). Further, the Potency result in assay [2] was “inactive”. The call in [3] was inactive.

For `CCCCCCCCCCCCCC[N+](C)(C)C`, in [1], the Potency is 14.1 µM (active). Besides, the Potency result in assay [2] was “inactive”. In addition, the result in [3] was inactive.

Turning to `CCOC(=O)[C@H](CCc1ccccc1)N[C@@H](C)C(=O)N(CC(=O)O)C1Cc2ccccc2C1`, the max response in [1] was -4.1% (inactive). Further, the Potency result in [2] was “inactive”. Moreover, the outcome in assay [3] was inactive.

For the molecule `CC(=O)[C@H]1CC[C@H]2[C@@H]3C=CC4=CC(=O)CC[C@@]4(C)[C@@H]3CC[C@]12C`, the max response in assay [1] was -3.42% (inactive). For the same molecule, the Potency result in assay [2] is “inactive”. The molecule was classed as inactive in assay [3].

For the molecule `CC(NN)c1ccccc1` (stereo not drawn), the max response in assay [1] was -6.49% (inactive). The Potency entry in assay [2] was “inactive”. Besides, the outcome in [3] was inactive.

On to `O=C(O)C(=O)Nc1cccc(-c2nn[nH]n2)c1`, for which the max response in assay [1] is -10.1% (inactive). For the same molecule, in assay [2], the Potency entry is “inactive”. For the same molecule, the outcome in [3] was inactive.

In the case of `CC(COc1ccccc1)NN` (stereo not drawn), the max response in [1] was -1.29% (inactive). Further, the Potency result in assay [2] is “inactive”. In addition, the molecule was called inactive in assay [3].

Regarding `Nc1ncnc2nc[nH]c12`, in assay [1], the max response is 3.66% (inactive). For the same molecule, in assay [2], the Potency result is “inactive”. Moreover, the molecule was called inactive in [3].

As for `CN=C(N)NC(=O)Nc1c(C)cccc1C`, the max response in assay [1] is 9.51% (inactive). In addition, the Potency entry in [2] was “inactive”. For the same molecule, in assay [3], the molecule was classed as inactive.

The record behind these values is PubChem BioAssay (NCATS).
